Assays:
Assay in all cases: PBM binding z-score (relative to random genomic background probes); higher = stronger binding; sequences stand for … in GC…GCGATTGACAGCGTAGAATGAAGG
[1] = tested on: RARb homodimer (NR concentration 270 nM)
Summary of the method: (§1)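 Custom Agilent 4×180K protein-binding microarrays carried double-stranded probes. Their 34-nt variable regions held direct-repeat seeds, single-nucleotide variants, half-site ablations and random human genomic background sequences. Arrays were incubated 1 h with ligand-free nuclear receptor dimers in PBS pH 7.4, 2% milk, 0.02% Triton X-100, 1 mM DTT, 0.2 mg/mL BSA and 0.4 mg/ml salmon testes DNA. Antibodies against each partner (one per run) detected binding, and scanned fluorescence was regression-normalized. Binding z-scores use random background probes as reference.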

[2] = tested on: RARg:RXRa (NR concentration 270 nM, RXRa partner concentration 90 nM)
Summary of the method: as §1

[3] = tested on: RARg homodimer (NR concentration 270 nM)
Summary of the method: as §1

[4] = tested on: RXRa DBDmut IVT, anti-RXR (DBD mutation: RXRa K156A/R161A, NR concentration 90 nM)
Summary of the method: as §1

[5] = tested on: RXRa homodimer (NR concentration 180 nM)
Summary of the method: as §1

[6] = tested on: THRa:RXRa (NR concentration 90 nM, RXRa partner concentration 90 nM)
Summary of the method: as §1

[7] = tested on: THRa homodimer (NR concentration 90 nM)
Summary of the method: as §1

[8] = tested on: VDR homodimer (NR concentration 270 nM)
Summary of the method: as §1

Sequence	PBM binding z-score [1]	PBM binding z-score [2]	PBM binding z-score [3]	PBM binding z-score [4]	PBM binding z-score [5]	PBM binding z-score [6]	PBM binding z-score [7]	PBM binding z-score [8]
TAGCCTAGGTCATGGGCCAGTATCCCACGCGAAC	2.76	4	4.2	-0.01	3.19	3.18	1.65	0.301
ACTAGCAGGCCTAGTTTGGGTCACTCAAACAAAG	1.42	0.276	0.565	-0.626	0.395	1.91	0.883	0.0469
CCCGAAAGGTCGGTTGAGGTGAGTATACGGATAA	2.61	2.9	3	0.858	2.41	4.99	1.8	0.636
CATACTGGGCCAAAAAGGTCATTGATGCCGATAA	4.48	4.89	4.82	1.25	5.11	3.14	0.641	3.14
ACTAGCAGGCCAAGGGTCAATCAAGATTAGTCCG	3.46	4.36	3.8	0.567	4.62	2.76	-0.086	0.551
CCAACGAGGGCATGAGTTGATAGCAAATGCCGAT	0.406	0.887	1.35	2.04	0.929	1.01	-0.114	1.2
ACTATTAGTTGAGACAAGGGCAACCGATAGGTTG	1.01	0.568	0.799	0.0242	0.407	1.96	-0.191	0.496
GCTAGGAGGCCATTTGGGTCACTCAATGACGGGC	2.18	1.5	2.23	0.724	0.924	2.33	0.78	1.29
ATCGAAAGGTCGAGGTGAGTTTAGAGAAAGGGAA	3.07	4.88	4.68	1.24	4.47	3.01	0.695	2.21
TCTTGTAGATCAACAGGAGGTTCAGAAAGATCGA	-0.296	0.00148	-0.0996	0.388	0.331	0.0407	-1	0.524
TCTGCTAGGTCAGTTGGTCAGGTAACGAGCTGCC	2.67	2.55	3.52	0.427	0.908	1.95	0.951	-0.545
AGAATGAGGTTAAGATCCGGGAAACAGAATACAT	0.774	2.06	1.4	0.76	2.46	2.37	0.603	0.257
ACTCGGAGGACAAAGGTCAAAGCTACGCCAGTGA	5.02	7.08	6.07	1.75	6.78	4.03	0.972	2.28
GCTGCTAGGTCAGATTGGTCAGCTAACGGGTACG	2.58	2.22	3.18	0.569	1.11	1.73	0.354	0.117
